Laboratory results taken from the supplement of paper PMC8728848.
This excerpt belongs to a sample that is enriched for the strongest signals.

What was measured:
Test in all cases: glycan array binding signal (z-score within array); higher = stronger binding
Details in all cases: glycan notation: IUPAC condensed, linker removed; mutation: H59Q
[1] = biological target: Fuc(a1-2)Gal(b1-3)[Fuc(a1-4)]GlcNAc(b1-2)Man(a1-3)[Fuc(a1-2)Gal(b1-3)[Fuc(a1-4)]GlcNAc(b1-2)Man(a1-3)]Man(b1-4)GlcNAc(b1-4)GlcNAc
How it was run: (§1)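 The binding signal is a Z-score computed within each array. Data were drawn from 3228 arrays in the Consortium for Functional Glycomics database, restricted to those with a known protein sequence. Scores were averaged over arrays of the same protein sequence at different concentrations or buffers, and over linkers, and negative values can be taken as non-binding.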

[2] = biological target: Fuc(a1-2)Gal(b1-4)GlcNAc(b1-3)Gal(b1-4)GlcNAc(b1-3)Gal(b1-4)GlcNAc
How it was run: as §1

[3] = biological target: Fuc(a1-2)Gal(b1-4)GlcNAc6S
How it was run: as §1

[4] = biological target: Fuc(a1-2)Gal(b1-4)[Fuc(a1-3)]GlcNAc
How it was run: as §1

[5] = biological target: Fuc(a1-2)Gal(b1-4)[Fuc(a1-3)]GlcNAc(b1-2)Man(a1-3)[Fuc(a1-2)Gal(b1-4)[Fuc(a1-3)]GlcNAc(b1-2)Man(a1-6)]Man(b1-4)GlcNAc(b1-4)[Fuc(a1-6)]GlcNAc
How it was run: as §1

[6] = biological target: Fuc(a1-2)[Gal(a1-3)]Gal(b1-4)[Fuc(a1-3)]Glc
How it was run: as §1

[7] = biological target: Fuc(a1-2)[GalNAc(a1-3)]Gal(b1-3)GlcNAc(b1-2)Man(a1-3)[Fuc(a1-2)[GalNAc(a1-3)]Gal(b1-3)GlcNAc(b1-2)Man(a1-6)]Man(b1-4)GlcNAc(b1-4)[Fuc(a1-6)]GlcNAc
How it was run: as §1

[8] = biological target: Fuc(a1-2)[GalNAc(a1-3)]Gal(b1-3)GlcNAc(b1-3)GalNAc
How it was run: as §1

[9] = biological target: Fuc(a1-2)[GalNAc(a1-3)]Gal(b1-4)GlcNAc(b1-6)GalNAc
How it was run: as §1

[10] = biological target: Fuc(a1-3)[Gal(b1-4)]GlcNAc(b1-6)GalNAc
How it was run: as §1

Gal(a1-3)Gal(b1-4)Glc = biological target: Gal(a1-3)Gal(b1-4)Glc
How it was run: as §1

[11] = biological target: Gal(b1-3)GlcNAc(a1-3)Gal(b1-4)GlcNAc
How it was run: as §1

[12] = biological target: Gal(b1-3)GlcNAc(b1-3)Gal(b1-4)GlcNAc
How it was run: as §1

[13] = biological target: Gal(b1-3)GlcNAc(b1-3)Gal(b1-4)GlcNAc(b1-2)[Gal(b1-3)GlcNAc(b1-3)Gal(b1-4)GlcNAc(b1-6)]Man(a1-6)[Gal(b1-3)GlcNAc(b1-3)Gal(b1-4)GlcNAc(b1-2)Man(a1-3)]Man(b1-4)GlcNAc(b1-4)[Fuc(a1-6)]GlcNAc
How it was run: as §1

[14] = biological target: Gal(b1-3)[Fuc(a1-4)]GlcNAc
How it was run: as §1

[15] = biological target: Gal(b1-4)GlcNAc(b1-2)Man(a1-3)[GlcNAc(b1-4)][Gal(b1-4)GlcNAc(b1-2)Man(a1-6)]Man(b1-4)GlcNAc(b1-4)GlcNAc
How it was run: as §1

[16] = biological target: Gal(b1-4)GlcNAc(b1-2)Man(a1-3)[Man(a1-6)]Man(b1-4)GlcNAc(b1-4)GlcNAc
How it was run: as §1

[17] = biological target: Gal(b1-4)GlcNAc(b1-2)Man(a1-6)[Man(a1-3)]Man(b1-4)GlcNAc(b1-4)GlcNAc
How it was run: as §1

[18] = biological target: Gal(b1-4)GlcNAc(b1-3)Gal(b1-4)GlcNAc(b1-2)Man(a1-3)[Gal(b1-4)GlcNAc(b1-3)Gal(b1-4)GlcNAc(b1-2)Man(a1-6)]Man(b1-4)GlcNAc(b1-4)[Fuc(a1-6)]GlcNAc
How it was run: as §1

[19] = biological target: Gal(b1-4)GlcNAc(b1-3)[GlcNAc(b1-6)]Gal(b1-4)GlcNAc
How it was run: as §1

Gal3S(b1-3)GalNAc = biological target: Gal3S(b1-3)GalNAc
How it was run: as §1

Gal3S(b1-3)GlcNAc = biological target: Gal3S(b1-3)GlcNAc
How it was run: as §1

Gal3S(b1-4)Glc = biological target: Gal3S(b1-4)Glc
How it was run: as §1

Gal3S(b1-4)Glc6S = biological target: Gal3S(b1-4)Glc6S
How it was run: as §1

Gal3S(b1-4)GlcNAc = biological target: Gal3S(b1-4)GlcNAc
How it was run: as §1

[20] = biological target: Gal3S(b1-4)[Fuc(a1-3)]GlcNAc6S
How it was run: as §1

Gal3S4S(b1-4)GlcNAc = biological target: Gal3S4S(b1-4)GlcNAc
How it was run: as §1

Gal3S6S(b1-4)GlcNAc6S = biological target: Gal3S6S(b1-4)GlcNAc6S
How it was run: as §1

Gal6S(b1-3)GlcNAc6S = biological target: Gal6S(b1-3)GlcNAc6S
How it was run: as §1

Gal6S(b1-4)GlcNAc = biological target: Gal6S(b1-4)GlcNAc
How it was run: as §1

Gal6S(b1-4)GlcNAc6S = biological target: Gal6S(b1-4)GlcNAc6S
How it was run: as §1

GalNAc(b1-4)GlcNAc6S = biological target: GalNAc(b1-4)GlcNAc6S
How it was run: as §1

GlcA(b1-6)Gal = biological target: GlcA(b1-6)Gal
How it was run: as §1

[21] = biological target: GlcA3S(b1-3)Gal(b1-4)GlcNAc(b1-2)Man
How it was run: as §1

[22] = biological target: GlcA3S(b1-3)Gal(b1-4)GlcNAc(b1-3)Gal(b1-4)Glc
How it was run: as §1

[23] = biological target: GlcNAc(a1-4)Gal(b1-4)GlcNAc(b1-3)Gal(b1-4)Glc
How it was run: as §1

[24] = biological target: GlcNAc(b1-2)Man(a1-3)[GlcNAc(b1-2)Man(a1-6)]Man(b1-4)GlcNAc(b1-4)[Fuc(a1-6)]GlcNAc
How it was run: as §1

[25] = biological target: GlcNAc(b1-2)[GlcNAc(b1-4)]Man(a1-3)[GlcNAc(b1-4)][GlcNAc(b1-2)Man(a1-6)]Man(b1-4)GlcNAc(b1-4)GlcNAc
How it was run: as §1

[26] = biological target: Man(a1-2)Man(a1-3)[Man(a1-6)]Man(a1-6)[Man(a1-2)Man(a1-3)]Man(b1-4)GlcNAc(b1-4)GlcNAc
How it was run: as §1

[27] = biological target: Man(a1-3)[Man(a1-6)]Man(b1-4)GlcNAc(b1-4)GlcNAc
How it was run: as §1

[28] = biological target: Neu5Ac(a2-3)Gal(b1-3)GalNAc6S
How it was run: as §1

[29] = biological target: Neu5Ac(a2-3)Gal(b1-3)GlcNAc(b1-2)Man(a1-3)[GlcNAc(b1-4)][Neu5Ac(a2-3)Gal(b1-3)GlcNAc(b1-2)Man(a1-6)]Man(b1-4)GlcNAc(b1-4)GlcNAc
How it was run: as §1

[30] = biological target: Neu5Ac(a2-3)Gal(b1-4)GlcNAc(b1-2)Man
How it was run: as §1

[31] = biological target: Neu5Ac(a2-3)Gal(b1-4)GlcNAc(b1-2)[Neu5Ac(a2-3)Gal(b1-4)GlcNAc(b1-4)]Man(a1-3)[GlcNAc(b1-4)][Neu5Ac(a2-3)Gal(b1-4)GlcNAc(b1-4)Man(a1-6)]Man(b1-4)GlcNAc(b1-4)GlcNAc
How it was run: as §1

[32] = biological target: Neu5Ac(a2-3)Gal(b1-4)GlcNAc(b1-3)GalNAc
How it was run: as §1

[33] = biological target: Neu5Ac(a2-3)Gal(b1-4)[Fuc(a1-3)]GlcNAc(b1-3)GalNAc
How it was run: as §1

[34] = biological target: Neu5Ac(a2-3)[GalNAc(b1-4)]Gal(b1-4)GlcNAc(b1-3)GalNAc
How it was run: as §1

[35] = biological target: Neu5Ac(a2-6)Gal(b1-4)GlcNAc(b1-2)Man(a1-3)[Man(a1-6)]Man(b1-4)GlcNAc(b1-4)GlcNAc
How it was run: as §1

[36] = biological target: Neu5Ac(a2-6)GalNAc(b1-4)GlcNAc
How it was run: as §1

[37] = biological target: Neu5Ac(a2-8)Neu5Ac(a2-3)Gal(b1-3)GalNAc(b1-4)[Neu5Ac(a2-8)Neu5Ac(a2-3)]Gal(b1-4)Glc
How it was run: as §1

Neu5Gc(a2-6)GalNAc = biological target: Neu5Gc(a2-6)GalNAc
How it was run: as §1

[38] = biological target: Neu5Gc(a2-8)Neu5Gc(a2-6)Gal(b1-4)GlcNAc
How it was run: as §1

[39] = biological target: Neu5Gc(b2-6)Gal(b1-4)GlcNAc
How it was run: as §1

B1: rAAL-H59Q (Agrocybe aegerita), Q6WY08 (protein)
chain: MQGVNIYNISAGTSVDLAAPVTTGDIVTFFSSALNLNAGAGNPNNTTLNLFAENGAYLLQIAFRLQENVIIFNSRQPDGPWLVEQRVSDVANQFAGIDGKAMVTVFDHGDKYQVVINEKTVIQYTKQISGLTLSLSYNATEETSIFSTVVEAVTYTGLALEHHHHHH
[1]
  glycan array binding signal (z-score): -0.014
[2]
  glycan array binding signal (z-score): -0.113
[3]
  glycan array binding signal (z-score): -0.085
[4]
  glycan array binding signal (z-score): -0.09
[5]
  glycan array binding signal (z-score): 0.171
[6]
  glycan array binding signal (z-score): -0.097
[7]
  glycan array binding signal (z-score): -0.106
[8]
  glycan array binding signal (z-score): -0.035
[9]
  glycan array binding signal (z-score): -0.124
[10]
  glycan array binding signal (z-score): -0.126
Gal(a1-3)Gal(b1-4)Glc
  glycan array binding signal (z-score): -0.07
[11]
  glycan array binding signal (z-score): -0.119
[12]
  glycan array binding signal (z-score): -0.093
[13]
  glycan array binding signal (z-score): 0.115
[14]
  glycan array binding signal (z-score): -0.116
[15]
  glycan array binding signal (z-score): -0.06
[16]
  glycan array binding signal (z-score): -0.059
[17]
  glycan array binding signal (z-score): 0.003
[18]
  glycan array binding signal (z-score): -0.015
[19]
  glycan array binding signal (z-score): -0.115
Gal3S(b1-3)GalNAc
  glycan array binding signal (z-score): 7.76
Gal3S(b1-3)GlcNAc
  glycan array binding signal (z-score): 0.192
Gal3S(b1-4)Glc
  glycan array binding signal (z-score): 0.7
Gal3S(b1-4)Glc6S
  glycan array binding signal (z-score): 0.468
Gal3S(b1-4)GlcNAc
  glycan array binding signal (z-score): 0.615
[20]
  glycan array binding signal (z-score): 0.694
Gal3S4S(b1-4)GlcNAc
  glycan array binding signal (z-score): -0.119
Gal3S6S(b1-4)GlcNAc6S
  glycan array binding signal (z-score): 0.071
Gal6S(b1-3)GlcNAc6S
  glycan array binding signal (z-score): -0.113
Gal6S(b1-4)GlcNAc
  glycan array binding signal (z-score): -0.086
Gal6S(b1-4)GlcNAc6S
  glycan array binding signal (z-score): -0.14
GalNAc(b1-4)GlcNAc6S
  glycan array binding signal (z-score): -0.023
GlcA(b1-6)Gal
  glycan array binding signal (z-score): -0.064
[21]
  glycan array binding signal (z-score): 19.6
[22]
  glycan array binding signal (z-score): 12.1
[23]
  glycan array binding signal (z-score): -0.059
[24]
  glycan array binding signal (z-score): -0.07
[25]
  glycan array binding signal (z-score): -0.055
[26]
  glycan array binding signal (z-score): -0.093
[27]
  glycan array binding signal (z-score): -0.085
[28]
  glycan array binding signal (z-score): -0.117
[29]
  glycan array binding signal (z-score): -0.066
[30]
  glycan array binding signal (z-score): -0.03
[31]
  glycan array binding signal (z-score): -0.016
[32]
  glycan array binding signal (z-score): -0.092
[33]
  glycan array binding signal (z-score): 0.246
[34]
  glycan array binding signal (z-score): -0.084
[35]
  glycan array binding signal (z-score): 0.009
[36]
  glycan array binding signal (z-score): -0.112
[37]
  glycan array binding signal (z-score): -0.103
Neu5Gc(a2-6)GalNAc
  glycan array binding signal (z-score): -0.145
[38]
  glycan array binding signal (z-score): -0.072
[39]
  glycan array binding signal (z-score): -0.027
